Measured values from PubChem BioAssay (EPA / NIEHS).
Several values for one entry are separate records, joined by “and”; a condition that tells them apart may be missing. Equal values may be shown once. Results filed as inconclusive are left out. Where a structure was tested more than once in an assay, its records may differ in their call. Activity calls are given as the source filed them. How the source made its calls, unless noted: active means hit-call score of the fitted dose curve at least 0.9, where 1 is the maximum; inconclusive means response in the unintended direction; inactive means score below 0.9.

Tests used:
[1] = TOX21_p53_BLA_p2_viability: Viability Assessment in the Tox21 HCT-116 p53 Agonism Beta-lactamase Assay, Phase 2 (AID 2283591);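 further: actives lower the ATP signal meaning cytotoxicity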
How it was run: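 HCT116 p53-bla cells, 4000/well, dosed after 5 h plating (217-fold dilution of DMSO stocks) and incubated 16 h at 37C. Viability taken as cellular ATP by CellTiter-Glo luminescence after 30 min RT; signal loss marks cytotoxicity.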

[2] = biological target: Cellular tumor antigen p53 (Homo sapiens) (UniProt P04637); experiment: TOX21_p53_BLA_p2_ratio: Tox21 HCT-116 p53 Agonism Beta-lactamase Assay, Ratio, Phase 2 (AID 2283592)
How it was run: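 Readout: blue/green (460/530 nm) FRET emission ratio after 2 h CCF4-AM loading at room temperature, excitation 405 nm. HCT116 p53 bla cells, 16 h compound exposure at 37C, 5% CO2; agonist direction fitted against DMSO baseline.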

[3] = TOX21_p53_BLA_p3_viability: Viability Assessment in the Tox21 HCT-116 p53 Agonism Beta-lactamase Assay, Phase 3 (AID 2283593);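 further: cells exposed to compound for 16 h before reading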
How it was run: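 HCT116 cells, 4000/well, dosed 5 h after plating by pin transfer (217-fold dilution from DMSO stock) and incubated 16 h at 37C, 5% CO2. Viability read as ATP luminescence with CellTiter-Glo after 30 min at room temperature.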

[4] = biological target: Cellular tumor antigen p53 (Homo sapiens) (UniProt P04637); experiment: TOX21_p53_BLA_p3_ratio: Tox21 HCT-116 p53 Agonism Beta-lactamase Assay, Ratio, Phase 3 (AID 2283596)
How it was run: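 Cells were seeded at 4000/well, rested 5 h at 37C, then dosed with DMSO compound solutions (217-fold dilution) for 16 h. CCF4-AM substrate was loaded for 2 h at room temperature, and the 460/530 nm emission ratio was fitted for gain of signal versus DMSO.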

[5] = TOX21_p53_BLA_p4_viability: Viability Assessment in the Tox21 HCT-116 p53 Agonism Beta-lactamase Assay, Phase 4 (AID 2283597);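 further: hits lower the luminescence signal meaning cytotoxicity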
How it was run: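 ATP content by CellTiter-Glo luminescence, 30 min RT, read after the beta-lactamase ratio step. Cells: HCT116, 4000/well, compound added after 5 h, exposure 16 h at 37C. Signal loss = reduced viability.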

[6] = biological target: Cellular tumor antigen p53 (Homo sapiens) (UniProt P04637); experiment: TOX21_p53_BLA_p5_ratio: Tox21 HCT-116 p53 Agonism Beta-lactamase Assay, Ratio, Phase 5 (AID 2283599)
How it was run: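 HCT-116 p53-bla cells (4000/well) plated 5 h, dosed with compound (217-fold DMSO dilution) for 16 h at 37 C; CCF4-AM substrate 2 h at room temperature. Activity is the 460/530 nm emission ratio (405 nm excitation), fitted in gain-of-signal direction versus DMSO.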

[7] = TOX21_p53_BLA_p5_viability: Viability Assessment in the Tox21 HCT-116 p53 Agonism Beta-lactamase Assay, Phase 5 (AID 2283600)
How it was run: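 ATP luminescence (CellTiter-Glo, 30 min, RT) served as the viability read-out, with loss of signal indicating cytotoxicity. Compounds in DMSO were pinned at a 217-fold dilution onto 4000 cells/well and incubated 16 h, 37C.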

[8] = biological target: Cellular tumor antigen p53 (Homo sapiens) (UniProt P04637); experiment: TOX21_p53_BLA_p4_ratio: Tox21 HCT-116 p53 Agonism Beta-lactamase Assay, Ratio, Phase 4 (AID 2283601)
How it was run: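 HCT-116 p53 beta-lactamase reporter cells (4000/well) preincubated 5 h, then compound (217-fold dilution of DMSO stock) for 16 h at 37C. CCF4-AM substrate added 2 h at room temperature; 460/530 nm emission ratio fitted upward versus DMSO.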

[9] = CCTE_Harrill_HTTr_Viability_MCF7: CCTE's 6-hour Cell Viability Assessment for the High-Throughput Transcriptomics (HTTr) Platform, in MCF-7 cells cultured in DMEM + 10% fetal bovine serum, Harrill Lab (AID 2284010; active means hit-call score of the fitted dose curve at least 0.9, where 1 is the maximum; inactive means score below 0.9)
How it was run: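 PI exclusion, high-content imaging; 8-pt dilution series, 6 h exposure; bidirectional fit vs DMSO (neg. ctrl/baseline); gain of signal = loss of membrane integrity.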

[10] = CCTE_Harrill_HTTr_Apoptosis_MCF7: CCTE's 6-hour Apoptosis Assessment for the High-Throughput Transcriptomics (HTTr) Platform, in MCF-7 cells cultured in DMEM + 10% fetal bovine serum, Harrill Lab (AID 2284011; active means hit-call score of the fitted dose curve at least 0.9, where 1 is the maximum; inactive means score below 0.9)
How it was run: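 Read-out: CellEvent Caspase 3/7 Green signal by high content imaging, gain-of-signal indicating apoptosis. MCF-7 cells, DMEM + 10% FBS, eight-point dilution series, 6 h exposure. Curves fitted bidirectionally relative to DMSO negative control.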

Measured: AC50

Sequence of Cellular tumor antigen p53 (Homo sapiens) (P04637 whole entry, looked up): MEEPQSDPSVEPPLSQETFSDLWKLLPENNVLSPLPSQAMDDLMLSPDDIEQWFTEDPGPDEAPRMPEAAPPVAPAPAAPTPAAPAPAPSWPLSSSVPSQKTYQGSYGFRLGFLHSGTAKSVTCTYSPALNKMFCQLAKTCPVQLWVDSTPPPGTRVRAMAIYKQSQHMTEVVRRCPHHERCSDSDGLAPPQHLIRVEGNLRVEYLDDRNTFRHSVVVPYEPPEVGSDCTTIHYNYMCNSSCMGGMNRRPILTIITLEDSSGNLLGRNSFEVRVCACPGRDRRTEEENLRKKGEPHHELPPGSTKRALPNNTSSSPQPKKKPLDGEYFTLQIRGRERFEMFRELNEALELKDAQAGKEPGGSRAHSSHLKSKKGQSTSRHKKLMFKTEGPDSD

CCOC(=O)c1ccc(OCCN2C[C@H](O)[C@@H](O)[C@H](O)[C@H]2CO)cc1
inactive: [1] | [2] | [3]

CC(=O)Nc1ccccc1C
inactive: [1] | [2] | [3] | [4] | [5] | [6]

OCCOCCN1CCN(C(c2ccccc2)c2ccc(Cl)cc2)CC1 (centres undefined)
active: [2] 0.000306 µM | [6] 0.000384 µM | [8] 0.000245 µM
inactive: [1] | [2] | [3] | [4] | [5] | [6] | [7] | [8]

O=S(=O)(O)c1ccc2nc(-c3ccccc3)[nH]c2c1
active: [1] 30.2 µM and 19.9 µM | [3] 15.6 µM | [5] 33.8 µM and 23 µM | [7] 24.8 µM
inactive: [2] | [3] | [4] | [7] | [8]

CCO[Si](C)(CCCOCC1CO1)OCC (centres undefined)
inactive: [1] | [2] | [3] | [4] | [5] | [6]

COc1cc(/C=C/C(=O)O[C@H]2CC[C@]34C[C@]35CC[C@]3(C)[C@@H]([C@H](C)CCC=C(C)C)CC[C@@]3(C)[C@@H]5CC[C@H]4C2(C)C)ccc1O
inactive: [1] | [2] | [3] | [4] | [5] | [6] | [7]
active: [3] 26.8 µM | [4] 23 µM | [6] 13.3 µM | [8] 6.07 µM

COC(=O)[C@H]1[C@H]2C[C@@H]3c4[nH]c5ccccc5c4CCN3C[C@H]2C[C@@H](OC(=O)c2cc(OC)c(OC)c(OC)c2)[C@@H]1OC
active: [5] 6.8 µM | [8] 15.7 µM
inactive: [1] | [2] | [3] | [4] | [5] | [6] | [7] | [8]

Oc1cccc(-c2c3nc(c(-c4cccc(O)c4)c4ccc([nH]4)c(-c4cccc(O)c4)c4nc(c(-c5cccc(O)c5)c5ccc2[nH]5)CC4)C=C3)c1
inactive: [3] | [4]
active: [1] 20.2 µM and 17.5 µM | [2] 26.1 µM and 33.8 µM | [3] 35.7 µM | [4] 37.4 µM | [5] 17 µM and 33.2 µM | [6] 37.1 µM and 38.3 µM | [8] 24.5 µM and 36.4 µM

CON=C1C[C@]2(C[C@@H]3C[C@@H](C/C=C(\C)C[C@@H](C)/C=C/C=C4\CO[C@@H]5[C@H](O)C(C)=C[C@@H](C(=O)O3)[C@]45O)O2)O[C@H](/C(C)=C/C(C)C)[C@H]1C
inactive: [2] | [6] | [8]
active: [1] 8.61 µM and 8.38 µM | [2] 21 µM | [3] 17.2 µM and 13.8 µM | [4] 35.2 µM and 21.3 µM | [5] 9.09 µM and 8.73 µM | [6] 22 µM | [7] 17.3 µM and 10.7 µM | [8] 18.8 µM

C=Cc1ccc(S(=O)(=O)O)cc1
active: [5] 46.1 µM
inactive: [1] | [2] | [3] | [4] | [5] | [6] | [7] | [8]

CCCCCOC(=O)CCCC
inactive: [1] | [2] | [3]

O=C(CCCCCCC(=O)Nc1ccccc1)NO
inactive: [1] | [3] | [4] | [7]
active: [2] 420 nM and 686 nM | [4] 0.874 µM | [5] 4.47 µM and 7.11 µM | [6] 1.08 µM and 842 nM | [8] 904 nM and 534 nM

CC1(C)[C@@H](O)CC[C@]2(C)[C@H]3C(=O)C=C4[C@@H]5C[C@@](C)(C(=O)O)CC[C@]5(C)CC[C@@]4(C)[C@]3(C)CC[C@@H]12
inactive: [1] | [2] | [3] | [4] | [5] | [6] | [7] | [8]
active: [3] 61.4 µM and 22.5 µM | [4] 46.4 µM | [6] 43.1 µM | [7] 30.6 µM and 33.5 µM

C[C@@H](O)[C@H]1C(=O)N2C(C(=O)O)=C(SCCN=CN)C[C@H]12
inactive: [1] | [2] | [3] | [4] | [5] | [6]

CC=CC(=O)CCCC
inactive: [1] | [2] | [3] | [4] | [5]

CO[C@H]1C[C@@H]2CC[C@@H](C)[C@@](O)(O2)C(=O)C(=O)N2CCCC[C@H]2C(=O)O[C@H]([C@H](C)C[C@@H]2CC[C@@H](O)[C@H](OC)C2)CC(=O)[C@H](C)/C=C(\C)[C@@H](O)[C@@H](OC)C(=O)[C@H](C)C[C@H](C)\C=C/C=C/C=C/1C
inactive: [2]
active: [1] 18.1 µM and 20.6 µM | [2] 29.7 µM | [3] 33.3 µM and 22.4 µM | [4] 41 µM and 40.8 µM | [5] 17.5 µM and 17.7 µM | [6] 35.1 µM and 34.8 µM | [7] 23.7 µM and 23.9 µM | [8] 21.7 µM and 20.8 µM

CCOc1cccc(N)c1
inactive: [1] | [2] | [3]

CC(COc1ccccc1)N(CCCl)Cc1ccccc1 (centres undefined)
inactive: [1] | [2] | [3] | [4] | [5] | [6] | [7] | [8] | [9] | [10]
active: [3] 54.6 µM and 79.1 µM | [4] 23.1 µM

OCc1cc(C(O)CNCCCCCCOCCCCc2ccccc2)ccc1O (centres undefined)
active: [5] 28.2 µM
inactive: [1] | [2] | [3] | [4] | [5] | [6] | [7] | [8]

NC[C@H]1O[C@H](O[C@H]2[C@H](O)[C@@H](O[C@H]3O[C@H](CO)[C@@H](O)[C@H](N)[C@H]3O)[C@H](N)C[C@@H]2N)[C@H](O)[C@@H](O)[C@@H]1O
inactive: [1] | [2] | [3] | [4] | [5] | [7] | [8]
active: [2] 3.79 µM | [6] 3.34 µM

NC(=O)NNc1ccccc1
active: [4] 0.000125 µM | [8] 6.08e-05 µM
inactive: [1] | [2] | [3] | [4] | [5] | [6] | [7] | [8]

Cc1cc(C)c(N=Nc2c(O)c(S(=O)(=O)O)cc3cc(S(=O)(=O)O)ccc23)cc1C
inactive: [1] | [2] | [3] | [4] | [5] | [6]

C[N+]1(CC2COC(c3ccccc3)(c3ccccc3)O2)CCCCC1 (centres undefined)
inactive: [1] | [2] | [3] | [4] | [5]

CCc1nn(CCCN2CCN(c3cccc(Cl)c3)CC2)c(=O)n1CCOc1ccccc1
inactive: [1] | [2] | [3] | [4] | [6] | [7] | [8]
active: [3] 18.9 µM | [5] 23 µM and 14.9 µM

Cc1c(C)c2c(c(C)c1OC(=O)CCC(=O)O)CC[C@@](C)(CCC[C@H](C)CCC[C@H](C)CCCC(C)C)O2
active: [3] 46.5 µM and 41.2 µM | [4] 67.7 µM
inactive: [1] | [2] | [4] | [5] | [6] | [7] | [8]

CC1=CC(=C(c2ccc(N)cc2)c2ccc(N)cc2)C=CC1=N
inactive: [1] | [2] | [3] | [4] | [5] | [6] | [7] | [8]
active: [2] 19.9 µM

Cc1cccc2cccnc12
inactive: [1] | [2] | [3] | [4] | [5]

O=C(O)c1ccc(S(=O)(=O)N(Cl)Cl)cc1
inactive: [1] | [2] | [3] | [4] | [5] | [6] | [7] | [8]
active: [2] 64.5 µM

COC1=C(OC)C(=O)C(C/C=C(\C)CC/C=C(\C)CC/C=C(\C)CC/C=C(\C)CC/C=C(\C)CC/C=C(\C)CC/C=C(\C)CC/C=C(\C)CC/C=C(\C)CCC=C(C)C)=C(C)C1=O
active: [4] 42.8 µM
inactive: [1] | [2] | [3] | [4] | [5] | [6] | [7] | [8]

C=C(CC)C(=O)c1ccc(OCC(=O)O)c(Cl)c1Cl
inactive: [1] | [3] | [5] | [6] | [7] | [8]
active: [2] 13.8 µM and 6.46 µM | [4] 50.8 µM and 38.9 µM | [5] 45.8 µM | [6] 24.7 µM | [8] 25.2 µM

Oc1cccc(O)c1O
inactive: [1] | [2] | [3] | [4] | [5] | [6] | [8]
active: [2] 75.6 µM

CCCCOCCOCCOCCCC
not listed: [8] | [9] | [10]
inactive: all other assays above

Cc1cc(O)c2c(O)c3c(O)cccc3cc2c1
not listed: [8] | [9] | [10]
inactive: all other assays above

Nc1cc(S(=O)(=O)O)ccc1O
inactive: [1] | [2] | [3] | [4] | [5] | [6]

Cc1nc(NS(=O)(=O)c2ccc(N)cc2)nc(C)c1Br
not listed: [8] | [9] | [10]
inactive: all other assays above
